Data published in PubChem BioAssay (NCATS).
Results filed as inconclusive are left out. Activity calls are given as the source filed them. Unless noted, calls come from the whole dose curve; as a rule, active = well fitted curve in either direction with a large enough effect (not every such curve was filed as active); inconclusive = small, poorly fitted or top-dose-only effect, or another doubt; inactive = flat fitted curve, though single readings scatter.

Legend:
[1] = biological target: Mitogen-activated protein kinase 10 (Mus musculus) (UniProt Q61831); experiment: JNK3 AlphaScreen Assay (AID 530); conditions: JNK3 lysate, c-Jun phosphorylation; series mostly up to 57.1 µM;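 note: kinase came from lysate of stimulated human HepG2 cells; signal reports phosphorylation of biotinylated GST-cJun 1-79 at Ser73 with 10 µM ATP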
Procedure, shortened: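 qHTS format: compounds tested as titrations against IL-1beta/TNF-alpha-activated HepG2 lysate JNK3 with biotin-GST-cJun substrate and 10 uM ATP at room temperature. Loss of anti-phospho-cJun AlphaScreen signal indicates inhibition.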

[2] = biological target: 3',5'-cyclic-AMP phosphodiesterase 4B (Homo sapiens) (UniProt Q07343); experiment: qHTS Assay for Inhibitors of PDE-IV (AID 607; active = well fitted activation curve with a large enough effect in the main read-out, with a control signal flat, not every such curve was filed as active); conditions: HEK293 ACTOne CNG channel cells, membrane potential fluorescence; series mostly up to 22.9 µM
3',5'-cyclic-AMP phosphodiesterase 4B (Homo sapiens), sequence (Q07343 whole entry, looked up): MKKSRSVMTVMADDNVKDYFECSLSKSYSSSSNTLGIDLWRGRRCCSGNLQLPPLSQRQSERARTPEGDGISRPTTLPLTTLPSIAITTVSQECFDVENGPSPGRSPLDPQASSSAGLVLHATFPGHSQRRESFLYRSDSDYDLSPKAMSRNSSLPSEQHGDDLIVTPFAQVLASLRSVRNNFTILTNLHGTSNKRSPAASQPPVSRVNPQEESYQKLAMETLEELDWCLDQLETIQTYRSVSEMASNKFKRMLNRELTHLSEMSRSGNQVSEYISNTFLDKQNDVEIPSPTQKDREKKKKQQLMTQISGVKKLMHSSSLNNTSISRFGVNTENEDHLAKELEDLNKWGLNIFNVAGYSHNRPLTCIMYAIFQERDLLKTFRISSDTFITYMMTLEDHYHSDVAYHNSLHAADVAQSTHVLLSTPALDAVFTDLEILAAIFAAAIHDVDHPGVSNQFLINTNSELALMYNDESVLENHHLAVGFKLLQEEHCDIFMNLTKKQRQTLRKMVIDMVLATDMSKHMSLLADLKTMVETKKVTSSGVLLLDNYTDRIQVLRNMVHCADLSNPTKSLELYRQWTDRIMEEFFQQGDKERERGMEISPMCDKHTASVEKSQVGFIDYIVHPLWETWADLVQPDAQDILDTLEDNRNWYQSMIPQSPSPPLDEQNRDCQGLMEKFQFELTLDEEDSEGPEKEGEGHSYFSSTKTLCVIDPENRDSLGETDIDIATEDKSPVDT
Procedure, shortened: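 ACTOne HEK293 cells carry a modified cAMP-gated CNG channel and express endogenous PDE4; plated 1000 cells/well, compounds up to 22.9 uM final. Membrane-potential dye fluorescence (ex 535/em 590) was read; parental cells received 10 uM forskolin + 100 uM RO 20-1724.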

SMILES	outcome [1]	outcome [2]
COC(=O)[C@@]1(Cc2ccc(F)cc2)[C@H]2c3cc(C(=O)N(C)C)n(CCc4ccc(OC)c(Br)c4)c3C[C@H]2CN1C(=O)c1ccccc1	inactive	inactive
COC(=O)[C@@]1(Cc2ccc(F)cc2)[C@H]2c3cc(C(=O)N(C)C)n(Cc4ccccn4)c3C[C@H]2CN1C(=O)c1ccccc1	inactive	inactive
COC(=O)[C@@]1(Cc2ccc(F)cc2)[C@H]2c3cc(C(=O)N(C)C)n(CCO)c3C[C@H]2CN1C(=O)c1ccccc1	inactive	inactive
COC(=O)[C@H]1C[C@@H]1[C@H](NS(=O)(=O)c1ccccc1)c1ccccc1	inactive	inactive
Cc1cc(C(=O)N[C@H](c2ccccc2)[C@@]2(C)C[C@@H]2[C@@H](C)C(=O)Nc2ccc3ccccc3c2)no1	inactive	inactive
COC(=O)[C@@H]1C[C@H]1[C@@H](N)c1ccccc1	inactive	inactive
COC(=O)[C@@]1(Cc2ccc(OC)cc2)[C@H]2c3cc(C(=O)N4CCCC4)n(CCc4ccc(O)c(OC)c4)c3C[C@H]2CN1C(=O)c1ccccc1	inactive	inactive
CCc1c2c(nc3ccccc13)OC(C)C2 (configuration not stated)	inactive	inactive
C[C@@H](C(=O)NCc1ccccc1)[C@H]1C[C@]1(C)[C@H](NC(=O)OCc1ccccc1)c1ccccc1	inactive	inactive
CCc1c2c(nc3ccc(OC)cc13)OC(C)C2 (configuration not stated)	inactive	inactive
COC(=O)Cn1c(C(=O)N(C)C)cc2c1C[C@H]1CN(C(=O)c3ccccc3)[C@@](Cc3ccc(OC)cc3)(C(=O)OC)[C@@H]21	inactive	inactive
COC(=O)[C@@]1(Cc2ccc(OC)cc2)[C@H]2c3cc(C(=O)N(C)C)n(Cc4ccc(C(F)(F)F)nc4)c3C[C@H]2CN1C(=O)c1ccccc1	inactive	inactive
COC(=O)[C@@]1(Cc2ccccc2)[C@H]2c3cc(C(=O)N(C)C)n(Cc4cc(F)c(F)c(F)c4)c3C[C@H]2CN1C(=O)c1ccccc1	inactive	inactive
COC(=O)[C@@]1(Cc2ccc(OC)cc2)[C@H]2c3cc(C(=O)N(C)C)n(Cc4ccc(OC)c(OC)c4)c3C[C@H]2CN1C(=O)c1ccccc1	inactive	inactive
C[C@@H](C(=O)Nc1ccc2ccccc2c1)[C@@H]1C[C@@]1(C)[C@@H](NC(=O)c1cccnc1)c1ccccc1	inactive	inactive
COC(=O)[C@@]1(Cc2ccc(OC)cc2)[C@H]2c3cc(C(=O)N4CCCC4)n(CCF)c3C[C@H]2CN1C(=O)c1ccccc1	inactive	inactive
